# From PubChem BioAssay AID2156 (Johns Hopkins Ion Channel Center, 2009)
# Out of some 310,000 compounds screened, about 3,400 (1.1%) were called active. The list comes from a sample in which actives are over-represented; it also holds similar structures and randomly drawn compounds. A number with no mark means an inactive call.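 Rule for the calls: active = fluorescence ratio B-score at most minus 3 library SDs, with starting brightness B-score within 2 library SDs (cut at about -5.5 in these data); inactive = the rest, inconclusive results apart.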
# Biological target: Potassium voltage-gated channel subfamily KQT member 2 (Rattus norvegicus) (UniProt O88943)
# Assay: KCNQ2 channel blockers in CHO-K1 cells – cell-based, FluxOR thallium flux, B-score, primary screen (AID 2156)
# Conditions: 20 min, at 10 µM; hits give low values
# Potassium voltage-gated channel subfamily KQT member 2 (Rattus norvegicus), sequence (O88943 whole entry, looked up): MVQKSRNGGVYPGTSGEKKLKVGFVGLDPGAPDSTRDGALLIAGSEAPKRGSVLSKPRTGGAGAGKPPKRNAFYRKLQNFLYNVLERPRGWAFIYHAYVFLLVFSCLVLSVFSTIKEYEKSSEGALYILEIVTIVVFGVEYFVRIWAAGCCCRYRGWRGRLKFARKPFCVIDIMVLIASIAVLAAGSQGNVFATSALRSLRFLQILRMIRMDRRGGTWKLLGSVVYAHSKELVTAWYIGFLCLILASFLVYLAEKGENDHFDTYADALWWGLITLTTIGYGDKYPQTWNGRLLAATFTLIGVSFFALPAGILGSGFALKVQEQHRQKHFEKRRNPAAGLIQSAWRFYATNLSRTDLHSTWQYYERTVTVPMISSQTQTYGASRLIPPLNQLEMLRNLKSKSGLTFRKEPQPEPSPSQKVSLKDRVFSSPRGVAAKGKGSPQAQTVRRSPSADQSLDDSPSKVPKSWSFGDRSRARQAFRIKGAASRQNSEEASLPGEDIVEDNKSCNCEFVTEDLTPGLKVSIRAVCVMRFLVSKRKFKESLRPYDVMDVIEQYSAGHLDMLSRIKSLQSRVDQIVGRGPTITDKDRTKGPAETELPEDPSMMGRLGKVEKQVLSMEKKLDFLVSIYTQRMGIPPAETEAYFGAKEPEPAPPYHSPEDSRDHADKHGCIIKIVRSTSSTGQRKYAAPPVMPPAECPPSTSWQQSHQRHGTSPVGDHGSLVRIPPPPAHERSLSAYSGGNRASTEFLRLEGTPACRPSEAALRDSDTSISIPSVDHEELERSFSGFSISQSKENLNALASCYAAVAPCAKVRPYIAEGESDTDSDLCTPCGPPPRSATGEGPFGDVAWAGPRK
row,Structure (SMILES),B-score
1,Cc1onc(-c2ccccc2Cl)c1C(=O)OCC(=O)c1ccccc1,-1.85
2,O=C(Nc1cccc(Cl)c1N1CCOCC1)c1cccnc1,inactive
3,CCN(CC)S(=O)(=O)c1ccc(N2CCOCC2)c(NC(=O)C2CSC3(C)CCC(=O)N23)c1 (stereo unspecified),inactive
4,COc1ccc(C(CNC(=O)c2ccc(NS(=O)(=O)c3ccc(F)c(C)c3)cc2)N(C)C)cc1 (stereo unspecified),inactive
5,Cc1ccccc1NC(=O)CNc1ccccc1N1CCCCC1,-5.56 (active)
6,Cc1ccc(-c2nn(-c3ccccc3)cc2CN(Cc2ccccc2)C(=O)CCC(=O)O)o1,inactive
7,Cc1c(CN2CC[C@@H](N3CCN(c4ccccn4)CC3)[C@H](O)C2)[nH]c2ccc(F)cc12,-0.01
8,C=CC(COCc1ccccc1)N(Cc1ccccc1)S(=O)(=O)c1ccccc1Br (stereo unspecified),-5.61 (active)
9,CCOC(=O)c1cnc2nc(SCc3ccccc3Cl)[nH]n2c1=O,-0.81
10,OCCCNc1nc(-c2ccccc2)c2cc(Cl)ccc2n1,inactive
11,C=CCn1c(SCc2csc(C)n2)nc2scc(-c3ccc(C)o3)c2c1=O,-5.75 (active)
12,O=C(CN1CCCCCC1)N1c2ccccc2Sc2ccc(C(F)(F)F)cc21,-3.82
13,O=[N+]([O-])c1ncc(Br)cc1Nc1ccccc1,-2.54
14,CN(c1ccc(OCC(=O)O)cc1)S(=O)(=O)c1ccc2ccccc2c1,-1.18
15,COc1ccc(C(=O)NC2CCCc3c2cnn3-c2cccc(C)c2C)c(OC)n1 (stereo unspecified),-6.25 (active)
16,Cc1cc(OCC(=O)Nc2c(C)n(C)n(-c3ccccc3)c2=O)ccc1[N+](=O)[O-],-0.54
17,COc1ccc(OC)c(C(=O)c2ccc(Cl)cc2)c1,inactive
18,Cc1nc2ccccc2c(C)c1C(=O)c1ccc(F)cc1,-1.04
19,Cc1ccc(NC(=O)C2CCCN2C(=O)OCc2ccccc2)cc1C (stereo unspecified),inactive
20,Cc1ccc(NC(=O)CN(C)C(=O)Cn2nnc(-c3ccccc3)n2)cc1,inactive
21,C#CCNC(=O)[C@H](Cc1ccc(C(=O)c2ccccc2)cc1)NC(=O)OC(C)(C)C,inactive
22,CCN1CCN(CCNC(=O)c2ccc3c(c2)NC(=O)/C(=C\c2ccc(OC)c(OC)c2)S3)CC1,-0.06
23,CCN1CCN(c2ccc(S(=O)(=O)N3CCCCC3)cc2NC(=O)c2cccc(NC(C)=O)c2)CC1,inactive
24,O=C(c1ccccc1)c1ccc(C(=O)N2CCN(c3ccccc3)CC2)cc1,-0.65

row,Structure (SMILES),B-score
1,COc1ccc(OC)c(/C(C)=N\NC(=O)c2cc3cc(Cl)ccc3n2C)c1,-8.07 (active)
2,Cc1cccc(C)c1NC(=O)CNC(=O)c1c(C)nn(-c2ccccc2)c1C,-1.69
3,COc1cccc(-c2cc3nc4c(c(N5CCC6(CC5)OCCO6)n3n2)CCCC4)c1,-5.95 (active)
4,Cc1cccc(-n2cc(CN3CCN(C(=O)c4ncn[nH]4)CC3)c(-c3cccc(F)c3)n2)c1,-8.35 (active)
5,Fc1ccccc1C(c1nnnn1Cc1ccc2c(c1)OCO2)N1CCN(Cc2ccccc2)CC1 (stereo unspecified),-1.43
6,CC(=O)c1c(C)[nH]c(C(=O)CN2C(=O)NC(C)(C)C2=O)c1C,inactive
7,COc1cnn(-c2ccc([N+](=O)[O-])cc2)c(=O)c1Cl,-0.13
8,CCCCn1c(N)c(N(CC(C)C)C(=O)C2CSC3(C)CCC(=O)N23)c(=O)[nH]c1=O (stereo unspecified),-1.75
9,O=C(c1cc2cc(F)ccc2[nH]1)N1CCN(c2ccc(F)cc2)CC1,inactive
10,Cc1nc2ccccc2c(-c2ccccc2)c1C(=O)c1ccccc1,-9.15 (active)
11,COc1ccccc1C(CNC(=O)c1cccc(NS(=O)(=O)c2ccc(Br)cc2)c1)N(C)C (stereo unspecified),-0.89
12,C=CCn1c(C2CC(=O)N(c3ccc(C)cc3)C2)nc2ccccc21 (stereo unspecified),inactive
13,C=CS(=O)c1sc(Cl)c(N2CCOCC2)c1[N+](=O)[O-] (stereo unspecified),-15.5 (active)
14,Cc1ccc(N2C(=O)CC(Nc3cccc4ccccc34)C2=O)cc1 (stereo unspecified),-1.06
15,CCOC(=O)CC1(NC(=O)c2cc(COc3cncc(Cl)c3)on2)CCCCC1,-1.68
16,COC(=O)[C@H](Cc1ccccc1)NC(=O)[C@@H]1C[C@H]1[C@@H](NC(=O)OCc1ccccc1)c1ccccc1,inactive
17,c1ccc(-c2nnc(SCc3nc4ccccc4[nH]3)o2)cc1,inactive
18,CCN(Cc1ccccc1)S(=O)(=O)c1cc2c3c(c1)CCN3C(=O)CC2,-0.41
19,O=C(Nc1cc(Cl)ccc1N1CCOCC1)c1ccc(N2CCCC2=O)cc1,inactive
20,Cc1cc(OCC(=O)N(C)c2c(N)n(Cc3ccccc3)c(=O)[nH]c2=O)c(C(C)C)cc1Cl,-0.02
21,Cc1ccc(NS(=O)(=O)c2ccc(C(=O)NCCCN3CCOCC3)cc2)cc1,-0.52
22,Cc1ccc(C(C)C)cc1OCC(=O)Nc1ccccc1N1CCCC1,-8.31 (active)
23,CSCc1cc(N2CCOCC2)nc(SCc2ccc(Cl)cc2Cl)n1,-0.52
24,COc1ccc(NC(=O)CN(C)C(=O)/C=C/c2cn(Cc3ccccc3)nc2-c2cccnc2)cc1,-0.04

row,Structure (SMILES),B-score
1,COc1cccc(-c2nc(S(=O)(=O)c3ccccc3)c(N3CCOCC3)o2)c1,inactive
2,CCOc1ccccc1-c1cc(C(=O)N2CCOCC2)c2ccccc2n1,inactive
3,FC(F)(F)c1cccc(-c2cc3ccccc3nc2N2CCCC2)c1,-6.95 (active)
4,COc1ccc(NS(=O)(=O)c2ccc(C)c(C(=O)NNC(=O)c3csc(N4CCOCC4)n3)c2)cc1,-0.78
5,Cc1ccc(C(=O)NC2CCCC(C)C2C)cc1S(=O)(=O)N1CCCCC1 (stereo unspecified),-3.09
6,CCN(CC)CCn1c2c(c(SCC(=O)Nc3nc4ccccc4s3)nc1=O)CCCC2,-0.49
7,CC1=CC(C)(C)Nc2ccc(OC(=O)C(Cc3ccccc3)N3C(=O)C4CCCCC4C3=O)cc21 (stereo unspecified),-7.42 (active)
8,Cc1ccc(S(=O)(=O)N2CCOCC2)cc1C(=O)NCc1ccc(F)cc1,inactive
9,CC(Oc1ccc(F)cc1)C(=O)N1CCN(c2ncccn2)CC1 (stereo unspecified),inactive
10,Cc1ccc2nc(NC(=O)CSc3nc(=O)n(CCCN(C)C)c4c3CCC4)sc2c1,inactive
11,Cc1cc(NC(=O)C(C)N2C(=O)c3ccccc3S2(=O)=O)no1 (stereo unspecified),-0.8
12,O=S(=O)(Nc1cccc(-c2ccc(N3CCOCC3)nn2)c1)c1ccc(Cl)c(Cl)c1,inactive
13,CN(C)Cc1ccccc1C1(O)c2ccccc2CSc2ccccc21 (stereo unspecified),-7.67 (active)
14,Cc1cc(C(=O)NC2CCCc3c2cnn3-c2cccc(C)c2C)c(C)o1 (stereo unspecified),-2.79
15,O=C(O/N=C(/c1ccccc1)c1ccncc1)c1ccccc1[N+](=O)[O-],-1.04
16,Nc1ccccc1SC(C[N+](=O)[O-])c1ccccc1 (stereo unspecified),-7.63 (active)
17,COc1ccc(N2CCN(S(=O)(=O)c3cc4c5c(c3)C(C)C(=O)N5CCC4)CC2)cc1 (stereo unspecified),inactive
18,COc1ccccc1-c1n[nH]c2c1[C@H](C)CC[C@H]2C(C)C,-10.1 (active)
19,Cc1ccc(S(=O)(=O)N(C)c2ccc(OCC(=O)OCC(=O)N(CC#N)c3ccccc3)cc2)cc1,inactive
20,CCOc1cc(N2CCOCC2)c(OCC)cc1NC(=O)COc1cccc2cccnc12,-3.14
21,CCOc1ccc2ccccc2c1/C=N/NC(=O)c1c(C)cc(C)[nH]c1=O,-2
22,N#Cc1cccc(OC(=O)c2ccc3c(=O)n4c(nc3c2)CCC4)c1,-0.01
23,CCOC(=O)C(C)Sc1nc2ccccc2c(=O)n1CC1CCCCC1 (stereo unspecified),-10.1 (active)
24,CCCCn1c(N)c(N(CCOC)C(=O)CSCC(=O)Nc2cccc(C)c2)c(=O)[nH]c1=O,inactive

row,Structure (SMILES),B-score
1,COc1ccc(OC)c(NC(=O)CN(Cc2ccc(Cl)cc2)S(C)(=O)=O)c1,-0.01
2,O=C(Nc1cccc(F)c1)NC1CCCCCCC1,-1.17
3,N#CCCN(C(=O)COC(=O)c1ccc(S(=O)(=O)N2CCCCCC2)cc1)c1ccccc1,inactive
4,CC(=O)c1c(C)[nH]c(C(=O)N2CCN(S(=O)(=O)c3ccc(F)c(F)c3)CC2)c1C,inactive
5,CCOn1c(SC(C)C)nc2ccccc2c1=O,-2.44
6,c1ccc2c(CSCc3nc4ccccc4[nH]3)cccc2c1,-4.3
7,Cc1c(NC(=O)C(C)OC(=O)c2c3c(nc4ccccc24)CCC(C)C3)c(=O)n(-c2ccccc2)n1C (stereo unspecified),inactive
8,Cc1ccc(N2CC(C(=O)N3CCC4(CC3)CC(=O)c3ccccc3O4)CC2=O)cc1C (stereo unspecified),inactive
9,COc1ccccc1CNC(=O)COn1nnc2ccc(S(=O)(=O)N3CCOCC3)cc21,inactive
10,CN(N)c1nc(N2CCCC2)nc(N2CCCC2)n1,-0.33
11,CC1(c2cccc([N+](=O)[O-])c2)CC(C)(C)N(C(=O)c2ccccc2)c2ccccc21 (stereo unspecified),-7.53 (active)
12,Cc1cc(NC(=O)CSC2=NS(=O)(=O)c3cc(Cl)ccc3N2)no1,-0.31
13,O=C(Cc1ccc(S(=O)(=O)N2CCOCC2)s1)N1CCN(c2ccc(C(F)(F)F)cc2[N+](=O)[O-])CC1,inactive
14,CCOC(=O)CSc1nnc(-c2ccco2)n1C,inactive
15,O=[N+]([O-])c1cccc(Nc2c3ccccc3nc3ccccc23)c1,-5.7 (active)
16,Cc1cc(C)c(NC(=O)C[N+](C)(C)CC(O)COc2cccc3ccccc23)c(C)c1 (stereo unspecified),inactive
17,O=C1N[C@@H](Cc2ccccc2)C(=O)N2[C@H]1C[C@]1(Br)c3ccccc3N(S(=O)(=O)c3ccccc3)[C@H]21,inactive
18,CCCc1cc(=O)[nH]c2nnc(SCC(=O)Nc3nnc(SCC)s3)n12,inactive
19,CC(=O)N1N=C(c2ccccc2)OC1c1cccnc1 (stereo unspecified),inactive
20,CC(C(=O)NCC1CCCCC1)N(C)Cc1cccc(Cl)c1 (stereo unspecified),-6.94 (active)
21,COC(=O)c1sccc1NC(=O)c1cc(OC)c(OC)c(OC)c1,inactive
22,CC(C)CC(N=C1NC(C)(C)Cc2ccccc21)C(=O)O (stereo unspecified),-0.08
23,COc1ccc(C(=O)OCC(=O)Nc2ccc3[nH]c(=O)[nH]c3c2)c(OC)c1OC,-0.64
24,O=C(CN1CCC(O)(c2ccccc2)CC1)Nc1ccc2c(c1)OCCO2,inactive
